According to PubChem BioAssay (EPA / NIEHS):
Calls of active or inactive are those of the source. The calls were made as follows, unless noted: active = hit-call score of the fitted dose curve at least 0.9, where 1 is the maximum; inactive = score below 0.9.

Test system: SERPINA7 (gene 6906)
Test: CCTE_GLTED_hTBG: CCTE's human Thyroxine-binding Globulin (TBG) Inhibition Assay, Great Lakes Toxicology and Ecology Division (GLTED) Lab (AID 2284343; active = hit-call score of the fitted dose curve at least 0.9, where 1 is the maximum;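 also: active chemicals lower fluorescence versus DMSO baseline by displacing probe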)
Settings: not given
Summary of the method: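 hTBG + test chem, 2 h; ANSA probe displacement; fluorescence readout ex380/em475; DMSO = neg ctrl/baseline; cell-free.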

Structure (SMILES) | outcome | AC50
Cn1c(-c2ccccc2)cc(-c2ccccc2)[n+]1C | inactive | –
CCOP(=O)(OCC)Oc1nc(Cl)c(Cl)cc1Cl | – | 14.9 µM (active)
CC(C)Oc1cccc(NC(=O)c2ccccc2C(F)(F)F)c1 | – | 50 µM (active)
C=C(C)CN(CC)c1c([N+](=O)[O-])cc(C(F)(F)F)cc1[N+](=O)[O-] | – | 8.89 µM (active)
CCCCOCN(C(=O)CCl)c1c(CC)cccc1CC | – | 19.1 µM (active)
CCCN(CC)CC1COC2(CCC(C(C)(C)C)CC2)O1 (stereo not drawn) | inactive | –
CCCCC(O)(Cn1cncn1)c1ccc(Cl)cc1Cl (stereo not drawn) | – | 11.3 µM (active)
OC(c1ccc(Cl)cc1)(c1ccc(Cl)cc1)C(Cl)(Cl)Cl | – | 5.3 µM (active)
CC1(C)CCC(=Cc2ccc(Cl)cc2)C1(O)Cn1cncn1 (stereo not drawn) | – | 36.4 µM (active)
CCOC(=O)C(C)OC(=O)c1cc(Oc2ccc(C(F)(F)F)cc2Cl)ccc1[N+](=O)[O-] (stereo not drawn) | inactive | –

Test system: not listed separately
Test: CCTE_Deisenroth_H295R-HTRF_384WELL_ESTRADIOL: CCTE's H295R-HTRF Assay Evaluation of Estradiol Concentration, Deisenroth Lab (AID 2284361)
Settings: actives raise or lower the signal
Summary of the method: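 H295R cells exposed 48 h to chemicals at 0.001 - 100 uM final (nine points, triplicate); estradiol in conditioned medium measured by HTRF immunoassay, fitted bidirectionally versus DMSO. Viability by CellTiter-Glo on same plates.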

Structure (SMILES) | outcome
CCCCC(C#N)(Cn1cncn1)c1ccc(Cl)cc1 (stereo not drawn) | inactive
CCSC(=O)N1CCCCCC1 | inactive
CC(C)(C)C(=O)C(Oc1ccc(Cl)cc1)n1cncn1 (stereo not drawn) | inactive

Test system: not listed separately
Test: CCTE_Deisenroth_H295R-HTRF_384WELL_TESTOSTERONE: CCTE's H295R-HTRF Assay Evaluation of Testosterone Concentration, Deisenroth Lab (AID 2284373)
Settings: actives raise or lower the signal
Description: CCTE_Deisenroth_H295R-HTRF_384WELL assay is a cell-based, multiplex-readout assay that uses H295R, a human adrenocortical carcinoma cell line, with measurements taken at 48 hours after chemical dosing in a 384-well microplateCCTE_Deisenroth_H295R-HTRF_384WELL_TESTOSTERONE is one of 3 assay components calculated in the CCTE_Deisenroth_H295R-HTRF_384WELL assay (2 hormones and 1 viability components). It is designed to make measurements of hormone induction, a form of inducible reporter, as detected with Homogenous Time Resolved Fluorescence immunoassay technology.This assay endpoint, CCTE_Deisenroth_H295R-HTRF_384WELL_TESTOSTERONE, was analyzed with bidirectional fitting relative to DMSO as the negative control and baseline of activity. Using a type of inducible reporter, gain or loss-of-signal activity using Homogenous Time Resolved Fluorescence technology was used to understand synthesis of testosterone in the H295R cell line at 48hr of chemical exposure. To generalize the intended target to other relatable targets, this assay endpoint is annotated to the steroid hormone intended target family, where the subfamily is androgens.
Standard operating procedures for the cell culture medium, maintenance, expansion, and cryopreservation of the NCI-H295R adrenocortical carcinoma adherent cell line were adopted directly from guideline specifications7,13. The assay workflow follows a three-day protocol consistent with the paradigm defined in OECD TG 456 and U.S. EPA OCSPP Guideline 890.1550. On day 0, cells are plated in 384-well microplates and acclimated for 24 hours. On Day 1, test chemicals are dispensed into separate 384-well microplates in a nine-point 2X dilution series (0.002 - 200 uM). […] Fluorescent endpoint measurements are conducted with a microplate reader equipped with an HTRF-compatible filter set (ex: 320 (10) […]; em: 620 (10) and 665 (10) nM). […] After collecting conditioned medium samples on Day 3, the viability assay is immediately performed and luminescence readings measured on a microplate reader. […]

Structure (SMILES) | outcome | AC50
CCCCC(C#N)(Cn1cncn1)c1ccc(Cl)cc1 (stereo not drawn) | inactive | –
CCSC(=O)N1CCCCCC1 | inactive | –
CC(C)(C)C(=O)C(Oc1ccc(Cl)cc1)n1cncn1 (stereo not drawn) | – | 8.94 µM (active)

Test system: not listed separately
Test: CCTE_Deisenroth_H295R-HTRF_384WELL_CTOX: Cytotoxicity Assessment in CCTE's H295R-HTRF Assay, Deisenroth Lab (AID 2284380; active = hit-call score of the fitted dose curve at least 0.9, where 1 is the maximum)
Settings: not given
Summary of the method: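 H295R adrenocortical carcinoma cells plated 24 h, then exposed 48 h to nine-point series 0.001–100 uM final, triplicate, n=5. ATP measured by CellTiter-Glo 2.0 luminescence on same plates after medium collection; loss versus DMSO.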

Structure (SMILES) | outcome
CCCCC(C#N)(Cn1cncn1)c1ccc(Cl)cc1 (stereo not drawn) | inactive
CCSC(=O)N1CCCCCC1 | inactive
CC(C)(C)C(=O)C(Oc1ccc(Cl)cc1)n1cncn1 (stereo not drawn) | inactive

Test system: TTR (gene 7276)
Test: CCTE_GLTED_hTTR_0.125uM: CCTE's human Transthyretin (hTTR) Inhibition Assay, with 0.125uM TTR, Great Lakes Toxicology and Ecology Division (GLTED) Lab (AID 2284431);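 also: hits lower the fluorescence signal relative to DMSO baseline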
Settings: not given
Summary of the method: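 Probe-displacement format: chemicals competing for the T4 site release ANSA from 0.125uM TTR during a 2 h incubation, measured by fluorescence at 380 excitation and 475 emission.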

Structure (SMILES) | AC50
CCOc1nc(C(Cl)(Cl)Cl)ns1 | 5.26 µM (active)
CO/N=C(/C1=NOCCO1)c1ccccc1Oc1ncnc(Oc2ccccc2Cl)c1F | 5.22 µM (active)
Cn1c(-c2ccccc2)cc(-c2ccccc2)[n+]1C | 27.8 µM (active)
N#Cc1c[nH]cc1-c1cccc2c1OC(F)(F)O2 | 0.5 µM (active)
CCOP(=O)(OCC)Oc1nc(Cl)c(Cl)cc1Cl | 0.395 µM (active)
O=C1C2CC=CCC2C(=O)N1SC(Cl)(Cl)Cl (stereo not drawn) | 21.1 µM (active)
CC(C)NC(=O)N1CC(=O)N(c2cc(Cl)cc(Cl)c2)C1=O | 2.51 µM (active)
COP(=S)(OC)Oc1ccc([N+](=O)[O-])c(C)c1 | 8.85 µM (active)
COc1cc(Cl)c(OC)cc1Cl | 4.26 µM (active)
